Measured values from the supplement of paper PMC10849652.
The full data set covers some 8,800 targets. This sample favours those with a hit. About 0.5% of all pairs of compound and target were hits. Values without a mark were called inactive.

How the values were obtained:
Experiment in all cases: log2 fold change, soluble protein after heating vs DMSO (PISA); higher = thermal stabilisation; K562 lysate, 10 uM; active = over 0.2 and 3.5 SD of the protein, either way, in both replicates (recomputed)
[1] = compound: C1=CC=C(C=C1)[C@H](COC2=CC3=C(C=C2)NC(=O)N3)NC(=O)C4=CC=CN(C4=O)CC5=CC(=C(C=C5)F)F
How it was run: (§1)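 Log-two fold change in thermal stability relative to solvent controls is reported from duplicates. For each sample, crude K562 extract from dounce-homogenised pellets in PBS pH 7.4 with 1 mM MgCl2, at 1 mg/mL protein, was treated with 10 μM compound for 30 min. Aliquots heated for 3 min across 48°C-58°C were pooled, brought to 0.5% NP-40 at 4°C and cleared at 21,000xg for 90 min. The supernatant was quantified by TMTpro 16plex LC-MS/MS with channel sums equalised.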

[2] = compound: CC1=C(SC2=C1C(=N[C@H](C3=NN=C(N32)C)CC(=O)N)C4=CC=C(C=C4)Cl)C
How it was run: as §1

[3] = compound: CC1=C2C(=CC=C1)N=C(N(C2=O)C3=CC=CC=C3C)CN4C=NC5=C(N=CN=C54)N
How it was run: as §1

[4] = compound: Cc1sc2c(c1C)C(c1ccc(Cl)cc1)=N[C@@H](CC(=O)OC(C)(C)C)c1nnc(C)n1-2
How it was run: as §1

[5] = compound: c1ccc([C@@H]2C[C@H]2NC2CCNCC2)cc1
How it was run: as §1

Sequence of UniProt Q9Y6X9 (Q9Y6X9 whole entry, looked up): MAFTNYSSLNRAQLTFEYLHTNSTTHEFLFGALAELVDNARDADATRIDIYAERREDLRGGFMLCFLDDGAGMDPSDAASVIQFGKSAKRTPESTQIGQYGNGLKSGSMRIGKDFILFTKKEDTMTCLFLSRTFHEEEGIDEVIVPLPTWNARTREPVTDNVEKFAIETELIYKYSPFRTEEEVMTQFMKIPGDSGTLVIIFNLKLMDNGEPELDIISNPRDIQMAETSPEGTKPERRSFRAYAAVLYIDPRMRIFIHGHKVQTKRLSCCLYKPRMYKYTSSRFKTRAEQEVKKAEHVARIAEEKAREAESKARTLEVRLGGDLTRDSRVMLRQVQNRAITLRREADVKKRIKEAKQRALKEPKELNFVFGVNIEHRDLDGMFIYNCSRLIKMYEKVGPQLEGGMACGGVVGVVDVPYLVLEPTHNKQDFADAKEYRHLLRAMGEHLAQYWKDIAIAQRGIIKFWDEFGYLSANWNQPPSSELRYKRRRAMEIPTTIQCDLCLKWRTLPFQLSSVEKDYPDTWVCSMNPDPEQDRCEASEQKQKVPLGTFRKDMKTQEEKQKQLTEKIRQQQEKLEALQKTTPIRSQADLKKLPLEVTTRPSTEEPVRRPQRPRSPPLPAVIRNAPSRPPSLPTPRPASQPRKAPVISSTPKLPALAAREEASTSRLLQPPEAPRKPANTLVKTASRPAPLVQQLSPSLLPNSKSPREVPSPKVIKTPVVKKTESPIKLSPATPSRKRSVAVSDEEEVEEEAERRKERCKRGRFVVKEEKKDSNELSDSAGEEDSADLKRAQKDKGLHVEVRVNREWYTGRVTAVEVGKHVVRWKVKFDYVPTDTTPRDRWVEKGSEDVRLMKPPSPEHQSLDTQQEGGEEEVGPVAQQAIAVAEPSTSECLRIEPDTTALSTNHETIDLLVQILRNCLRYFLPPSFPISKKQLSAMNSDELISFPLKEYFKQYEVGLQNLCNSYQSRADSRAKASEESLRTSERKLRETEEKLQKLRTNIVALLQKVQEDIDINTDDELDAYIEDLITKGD
Sequence of UniProt O94822 (O94822 whole entry, looked up): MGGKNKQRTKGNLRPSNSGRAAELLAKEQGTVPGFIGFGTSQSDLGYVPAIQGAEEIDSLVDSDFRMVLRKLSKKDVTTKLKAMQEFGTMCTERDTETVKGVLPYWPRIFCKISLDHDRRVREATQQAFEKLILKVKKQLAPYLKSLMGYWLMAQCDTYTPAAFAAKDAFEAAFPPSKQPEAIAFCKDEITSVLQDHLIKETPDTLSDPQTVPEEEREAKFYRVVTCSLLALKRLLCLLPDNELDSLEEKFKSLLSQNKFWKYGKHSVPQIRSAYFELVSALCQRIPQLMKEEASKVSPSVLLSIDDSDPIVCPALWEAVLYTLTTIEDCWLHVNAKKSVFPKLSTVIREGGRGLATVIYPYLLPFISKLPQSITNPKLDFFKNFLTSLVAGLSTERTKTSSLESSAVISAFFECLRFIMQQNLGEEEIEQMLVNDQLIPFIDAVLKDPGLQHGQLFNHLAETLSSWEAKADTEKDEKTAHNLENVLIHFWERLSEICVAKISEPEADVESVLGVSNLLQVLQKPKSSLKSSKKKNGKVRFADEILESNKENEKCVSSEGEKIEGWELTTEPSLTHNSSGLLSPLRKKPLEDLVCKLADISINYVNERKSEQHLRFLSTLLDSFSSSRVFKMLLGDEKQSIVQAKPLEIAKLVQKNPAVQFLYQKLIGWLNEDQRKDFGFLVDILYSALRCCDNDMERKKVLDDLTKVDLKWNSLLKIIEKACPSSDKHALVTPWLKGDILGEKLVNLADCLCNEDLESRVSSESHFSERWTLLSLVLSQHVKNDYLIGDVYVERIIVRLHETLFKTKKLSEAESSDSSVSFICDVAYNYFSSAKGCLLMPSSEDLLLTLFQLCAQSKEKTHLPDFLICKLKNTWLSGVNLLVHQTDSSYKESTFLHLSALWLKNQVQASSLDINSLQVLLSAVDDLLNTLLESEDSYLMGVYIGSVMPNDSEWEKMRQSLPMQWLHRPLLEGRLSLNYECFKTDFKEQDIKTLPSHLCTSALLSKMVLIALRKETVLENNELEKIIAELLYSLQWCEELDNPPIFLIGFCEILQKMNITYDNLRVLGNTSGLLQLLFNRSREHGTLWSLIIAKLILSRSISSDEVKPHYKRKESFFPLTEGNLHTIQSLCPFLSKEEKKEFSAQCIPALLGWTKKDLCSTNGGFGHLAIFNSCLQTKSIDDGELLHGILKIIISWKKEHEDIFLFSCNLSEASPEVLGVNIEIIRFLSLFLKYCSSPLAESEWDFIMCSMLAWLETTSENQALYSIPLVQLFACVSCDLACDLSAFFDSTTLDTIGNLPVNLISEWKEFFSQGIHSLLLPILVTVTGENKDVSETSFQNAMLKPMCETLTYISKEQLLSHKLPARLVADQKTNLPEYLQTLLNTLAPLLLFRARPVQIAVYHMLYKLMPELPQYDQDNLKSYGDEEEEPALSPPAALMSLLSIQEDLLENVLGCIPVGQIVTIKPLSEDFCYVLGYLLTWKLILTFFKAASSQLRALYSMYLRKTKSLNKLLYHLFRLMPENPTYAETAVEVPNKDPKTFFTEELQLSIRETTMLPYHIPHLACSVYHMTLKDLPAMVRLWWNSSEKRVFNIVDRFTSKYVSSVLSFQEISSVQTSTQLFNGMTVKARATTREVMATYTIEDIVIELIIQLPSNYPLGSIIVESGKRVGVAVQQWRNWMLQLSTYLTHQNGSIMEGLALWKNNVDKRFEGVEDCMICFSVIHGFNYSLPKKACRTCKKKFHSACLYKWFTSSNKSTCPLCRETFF
Sequence of UniProt Q9BV79 (Q9BV79 whole entry, looked up): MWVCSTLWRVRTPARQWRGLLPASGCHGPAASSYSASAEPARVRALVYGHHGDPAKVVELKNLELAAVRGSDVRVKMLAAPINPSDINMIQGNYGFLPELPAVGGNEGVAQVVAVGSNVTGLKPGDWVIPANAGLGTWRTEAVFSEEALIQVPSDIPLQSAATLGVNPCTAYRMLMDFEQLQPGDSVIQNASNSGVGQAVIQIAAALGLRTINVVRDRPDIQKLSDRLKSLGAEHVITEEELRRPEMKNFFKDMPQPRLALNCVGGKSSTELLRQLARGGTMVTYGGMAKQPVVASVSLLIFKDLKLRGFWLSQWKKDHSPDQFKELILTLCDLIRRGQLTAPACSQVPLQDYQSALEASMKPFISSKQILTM
Sequence of UniProt Q15031 (Q15031 whole entry, looked up): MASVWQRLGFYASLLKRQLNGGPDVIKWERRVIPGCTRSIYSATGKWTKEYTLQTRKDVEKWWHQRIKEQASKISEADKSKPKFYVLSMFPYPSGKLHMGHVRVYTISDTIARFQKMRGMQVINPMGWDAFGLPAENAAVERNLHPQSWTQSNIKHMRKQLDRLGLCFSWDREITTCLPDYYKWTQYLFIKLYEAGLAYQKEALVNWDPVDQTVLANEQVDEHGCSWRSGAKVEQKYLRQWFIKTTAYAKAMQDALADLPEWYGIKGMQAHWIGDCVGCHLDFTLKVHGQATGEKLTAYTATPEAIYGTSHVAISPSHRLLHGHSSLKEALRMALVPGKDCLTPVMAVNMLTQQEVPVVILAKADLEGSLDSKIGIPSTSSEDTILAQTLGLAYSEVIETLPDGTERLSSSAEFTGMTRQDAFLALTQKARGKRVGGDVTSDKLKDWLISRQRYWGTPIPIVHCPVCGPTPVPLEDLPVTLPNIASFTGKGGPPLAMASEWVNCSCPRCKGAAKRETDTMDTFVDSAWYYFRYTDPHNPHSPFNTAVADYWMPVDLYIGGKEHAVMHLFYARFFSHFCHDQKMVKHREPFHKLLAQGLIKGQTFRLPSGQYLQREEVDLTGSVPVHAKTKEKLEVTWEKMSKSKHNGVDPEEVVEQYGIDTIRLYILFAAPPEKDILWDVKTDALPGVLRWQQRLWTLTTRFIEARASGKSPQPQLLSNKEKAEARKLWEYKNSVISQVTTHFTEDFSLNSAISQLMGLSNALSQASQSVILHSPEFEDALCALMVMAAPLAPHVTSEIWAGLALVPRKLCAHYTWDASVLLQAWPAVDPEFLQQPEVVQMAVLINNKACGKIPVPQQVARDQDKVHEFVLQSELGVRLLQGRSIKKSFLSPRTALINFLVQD
Sequence of UniProt Q99797 (Q99797 whole entry, looked up): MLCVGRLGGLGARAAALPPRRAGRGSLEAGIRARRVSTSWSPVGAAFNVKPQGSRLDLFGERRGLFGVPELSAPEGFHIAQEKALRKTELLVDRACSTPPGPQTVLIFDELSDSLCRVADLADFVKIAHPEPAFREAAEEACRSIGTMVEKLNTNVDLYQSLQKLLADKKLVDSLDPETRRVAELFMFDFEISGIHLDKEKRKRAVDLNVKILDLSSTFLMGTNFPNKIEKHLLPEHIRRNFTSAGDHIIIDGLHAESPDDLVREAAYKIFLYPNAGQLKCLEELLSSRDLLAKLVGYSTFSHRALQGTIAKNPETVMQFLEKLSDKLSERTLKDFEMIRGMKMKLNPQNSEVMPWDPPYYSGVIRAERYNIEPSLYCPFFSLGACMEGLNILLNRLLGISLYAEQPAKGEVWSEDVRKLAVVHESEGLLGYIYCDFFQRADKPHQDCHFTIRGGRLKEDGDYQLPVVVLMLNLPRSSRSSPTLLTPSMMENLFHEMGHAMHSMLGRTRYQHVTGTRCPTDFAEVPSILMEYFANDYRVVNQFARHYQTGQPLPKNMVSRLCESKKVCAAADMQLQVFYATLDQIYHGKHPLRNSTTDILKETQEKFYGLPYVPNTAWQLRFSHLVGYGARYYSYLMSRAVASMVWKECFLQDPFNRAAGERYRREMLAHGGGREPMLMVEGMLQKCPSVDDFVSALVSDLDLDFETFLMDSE
Sequence of UniProt P14174 (P14174 whole entry, looked up): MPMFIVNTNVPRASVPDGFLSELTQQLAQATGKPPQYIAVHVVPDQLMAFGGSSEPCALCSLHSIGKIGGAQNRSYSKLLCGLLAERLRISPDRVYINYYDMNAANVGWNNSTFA
Sequence of UniProt Q14657 (Q14657 whole entry, looked up): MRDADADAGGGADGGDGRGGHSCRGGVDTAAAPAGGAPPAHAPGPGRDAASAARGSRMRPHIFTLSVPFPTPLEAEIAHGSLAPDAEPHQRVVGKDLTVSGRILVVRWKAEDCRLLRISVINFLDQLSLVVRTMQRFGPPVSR

Target | log2 fold change [1] | log2 fold change [2] | log2 fold change [3] | log2 fold change [4] | log2 fold change [5]
LYN (UniProt P07948) | -0.063 | -0.103 | -0.091 | -0.032 | 0.011
MOSPD2 (UniProt Q8NHP6) | -0.024 | 0.029 | 0.047 | -0.078 | -0.013
METTL7A (UniProt Q9H8H3) | 0.069 | -0.059 | -0.078 | -0.008 | -0.074
LAGE3 (UniProt Q14657) | 0.067 | -0.058 | -0.087 | -0.044 | 0.018
LBR (UniProt Q14739) | -0.018 | 0.045 | 0.04 | 0.007 | 0.117
LTN1 isoform 3 (UniProt O94822) | -0.059 | 0 | 0.027 | -0.025 | 0.04
MAST2 (UniProt Q6P0Q8) | -0.257 | 0.027 | 0.073 | -0.074 | -0.028
MECR (UniProt Q9BV79) | -0.001 | 0.013 | 0.047 | -0.048 | 0.005
MED14 (UniProt O60244) | -0.037 | 0.035 | 0.034 | -0.029 | 0
MAP4K5 (UniProt Q9Y4K4) | 0.069 | 0.063 | -0.079 | -0.022 | -0.1
MRPL28 (UniProt Q13084) | -0.002 | -0.062 | -0.026 | 0.066 | 0.356
MAPK14 (UniProt Q16539) | 0.007 | 0.024 | 0.034 | -0.04 | -0.015
MRPL35 (UniProt Q9NZE8) | -0.028 | -0.002 | 0.331 | -0.04 | 0
MIPEP (UniProt Q99797) | 0.015 | -0.019 | 0.052 | 0.028 | -0.008
MAP2K2 (UniProt P36507) | -0.04 | 0.022 | -0.047 | -0.068 | 0.064
MON2 isoform 5 (UniProt Q7Z3U7) | -0.014 | 0.006 | 0.005 | 0.009 | -0.013
MCCC1 (UniProt Q96RQ3) | -0.063 | 0.015 | 0.046 | 0.002 | 0.059
LETM1 (UniProt O95202) | 0.006 | -0.017 | 0.002 | 0.042 | -0.053
MORF4L1 isoform 2 (UniProt Q9UBU8) | 0.012 | -0.03 | -0.029 | -0.041 | -0.035
LIG4 (UniProt P49917) | -0.04 | 0.083 | -0.056 | -0.002 | 0.078
MAP2K5 (UniProt Q13163) | -0.046 | 0.155 | -0.045 | -0.407 | -0.02
MAPKAPK3 (UniProt Q16644) | 0.03 | -0.031 | -0.005 | 0.009 | 0.019
KIF2C (UniProt Q99661) | -0.022 | -0.023 | -0.009 | 0.052 | 0.032
LIMK2 isoform 3 (UniProt P53671) | -0.022 | -0.123 | 0.038 | 0.005 | -0.132
MBTPS1 (UniProt Q14703) | -0.317 (active) | 0.141 | 0.079 | -0.063 | 0.017
MARK2 (UniProt E9PC69) | 0.003 | -0.004 | 0.071 | -0.043 | 0.035

Target | log2 fold change [1] | log2 fold change [2] | log2 fold change [3] | log2 fold change [4] | log2 fold change [5]
MIF4GD isoform 3 (UniProt A9UHW6) | -0.046 | -0.033 | 0.005 | -0.051 | -0.029
MGST3 (UniProt O14880) | 0.003 | -0.033 | -0.008 | -0.072 | 0.056
KLC1 isoform 6 (UniProt Q07866) | 0.001 | 0.014 | 0.027 | 0.001 | 0.033
MCMBP (UniProt Q9BTE3) | -0.016 | 0.035 | 0.019 | -0.013 | 0.057
MARCHF6 (UniProt O60337) | -0.269 | -0.192 | -0.107 | -0.082 | 0.029
MARF1 (UniProt Q9Y4F3) | -0.052 | 0.013 | 0.175 | 0.024 | -0.023
MAP3K4 (UniProt Q9Y6R4) | 0.012 | -0.079 | -0.001 | -0.03 | -0.008
MOCS1 isoform 8 (UniProt Q9NZB8) | -0.061 | -0.044 | 0.058 | -0.017 | 0.067
LAMP1 (UniProt P11279) | -0.006 | 0.008 | 0.017 | -0.125 | -0.299
MACROD1 (UniProt Q9BQ69) | 0.048 | 0.022 | 0.004 | 0.049 | 0.075
MAPK9 (UniProt P45984) | -0.021 | 0.013 | 0.045 | -0.071 | 0.033
LYAR (UniProt Q9NX58) | 0.051 | 0.015 | -0.006 | 0.031 | 0.11
MMS19 isoform 8 (UniProt Q96T76) | -0.024 | 0.001 | 0.032 | -0.005 | 0.018
MAPKAPK5 (UniProt Q8IW41) | 0.034 | 0.027 | 0.014 | 0.013 | 0.01
LPIN1 isoform 7 (UniProt Q14693) | 0.053 | -0.003 | -0.053 | 0.029 | 0.194
LRWD1 (UniProt Q9UFC0) | -0.027 | 0.044 | -0.012 | 0.023 | 0.039
KIF22 (UniProt Q14807) | 0.047 | 0.077 | 0.014 | -0.159 | -0.198
MIF (UniProt P14174) | 0.046 | 0.022 | -0.043 | -0.013 | -0.09
MORC2 (UniProt Q9Y6X9) | -0.068 | 0.043 | 0.049 | -0.014 | 0.018
MAP4 (UniProt E7EVA0) | -0.024 | -0.002 | 0.037 | -0.018 | -0.041
KIFC3 isoform 6 (UniProt Q9BVG8) | 0.023 | 0.016 | -0.178 | -0.21 | -1.16 (active)
MMS22L (UniProt Q6ZRQ5) | -0.062 | -0.027 | -0.038 | 0.07 | 0.11
LARS2 (UniProt Q15031) | -0.07 | -0.072 | -0.019 | 0.066 | 0.064
MLH1 (UniProt P40692) | -0.038 | -0.006 | 0.006 | -0.012 | 0.019
KRR1 (UniProt Q13601) | 0.019 | -0.017 | 0.005 | 0.062 | 0.035
MPP5 (UniProt Q8N3R9) | -0.044 | 0.045 | -0.006 | 0.029 | -0.11
